Results as given in PubChem BioAssay (NCI).
About 83,000 compounds went through this panel and 20% of them were active in at least one assay; those are over-represented in the sample as a whole.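 48-hour exposure, single concentration, 96-well plates; percent growth endpoint where 0 means no net growth. Active: below 10.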 Activity calls are given as the source filed them.

test system: TK-10 renal; assay: NCI-60 one-dose screen, 48 h (100 = growth as untreated, 0 = no growth, -100 = all killed); conditions: 10 µM unless noted
Method: Growth inhibition of the TK-10 human tumor cell line is measured as a screen for anti-cancer activity. Cells are grown in 96 well plates and exposed to the test compound for 48 hours. Compounds are tested at a single concentration, which is 10^-5 M for most compounds. The reported endpoint is percent growth (GI% or GIPRCNT), where numbers from 0 - 100% represent growth inhibition, and numbers from -100% - 0 represent cell death. For example, a value of 40 represents 60% growth inhibition. A value of 0 means no net growth occurred over the course of the experiment. A value of -40 indicates 40% of cells at the beginning of the experiment died by the end of the experiment. A value of -100 means all cells are dead at the end of the experiment.
NCI-60 Human Tumor Cell Lines Screen was performed using the standard one-dose NCI protocol, which is described in more detail at https://dtp.cancer.gov/discovery_development/nci-60/default.htm.
Compounds with GIPRCNT values below 10 were considered active. Activity score was based on GIPRCNT using the following formula: […]
Score is 0 for GIPRCNT values of 100 or above, 50 for GIPRCNT values of 0, and 100 for GIPRCNT values of -100.

| Compound | growth |
| --- | --- |
| CCOC(=O)c1cc2c(=O)oc3ccccc3c2oc1=O | 98.6% (inactive) |
| COc1ccc(-c2nc3c(c(-c4ccccc4)nn3-c3ccccc3)c(-c3ccc(N4CCN(C)CC4)cc3)c2C#N)cc1 | 99% (inactive) |
| COc1ccc(-c2nnc3n(C)c(=O)c4ccccc4n23)cc1N | 45.3% (inactive) |
| O=C(COc1ccc(-c2nc3ccccc3[nH]2)cc1)N=Nc1c(O)[nH]c2ccc(Cl)cc12 | 88.2% (inactive) |
| COC(=O)c1cc(-c2ccccc2)[nH]c1N/N=C/c1c(Cl)cccc1Cl | 26.4% (inactive) |
| O=C1N(Cc2ccccc2Cl)c2ccccc2C12NN=C(c1cccc(Cl)c1)S2 (stereo not given) | -3.68% (active) |
| O=C1COCCN1c1ccc(Nc2nc(Cl)nc(OCc3cn(Cc4ccccc4)nn3)n2)cc1 | 98.6% (inactive) |
| CCOC(=O)c1cn2ncnc(Oc3ccc(NC(=O)NC4CCCCC4)c(Cl)c3)c2c1C | 111% (inactive) |
| CCNc1cc(-c2cccc(OC(F)(F)F)c2)nc2ccc(N3CCCC3)cc12 | 35.5% (inactive) |
| CCCCN1C(=O)/C(=c2\sc3n(c2=O)C2C(NN=3)N(CC)C(=O)N2CC)c2ccccc21 (stereo not given) | 55.9% (inactive) |
| Cc1ccc(-n2c(=S)[nH]c3sc4c(c3c2=O)CCC(=O)C4)cc1 | 83.5% (inactive) |
| O=C(/C=C(/C=C/c1cccc2[nH]ccc12)OB(F)F)/C=C/c1cccc2[nH]ccc12 | -37.9% (active) |
| C=C(C)[C@@H]1CC[C@]2(C(=O)OC)CC[C@]3(C)[C@H](CC[C@@H]4[C@@]5(C)C/C(=C/NC(N)=S)C(=O)C(C)(C)[C@@H]5CC[C@]43C)[C@@H]12 | 111% (inactive) |
| CC(C)(C)c1cc(-c2nc3ccc(N4CCN(S(C)(=O)=O)CC4)cc3[nH]2)cc(C(C)(C)C)c1O | 90.4% (inactive) |
| COc1cc(CNS(=O)(=O)c2ccc(C)cc2)ccc1OCc1cn(-c2ccc(Br)cc2)nn1 | 112% (inactive) |
| CCCCCCNC(=O)Oc1ccc(/C(=C(/C)Cc2ccc(OC)cc2)c2ccc(OCCCN(C)C)cc2)cc1 | 51.3% (inactive) |
| O=C(Cc1ccccc1)Nc1nc(O)c(/C=C2\C(=O)C=Cc3ccccc32)s1 | 150% (inactive) |
| Cc1ccccc1/C=C1\CN(C(=O)OC(C)(C)C)C/C(=C\c2ccccc2C)C1=O | 30.3% (inactive) |
| Nc1ncnc2c1N=C(c1ccc3c(c1)OCO3)CC(c1ccc([N+](=O)[O-])cc1)N2 (stereo not given) | 112% (inactive) |
| COc1ccc(C2=Nc3c/c(=C\c4c(O)[nH]c5ccc(Cl)cc45)ccc3=N2)cc1 | 82.5% (inactive) |

| Compound | growth |
| --- | --- |
| CCN1CCN(Cc2cn(CC(=O)Nc3ccc4c(ccn4Cc4ccccc4)c3)nn2)CC1 | 99.2% (inactive) |
| C=C(C)[C@@H]1CC[C@]2(C(=O)NCCNCCN)CC[C@]3(C)[C@H](CC[C@@H]4[C@@]5(C)C/C(=C/c6ccncc6)C(=O)C(C)(C)[C@@H]5CC[C@]43C)[C@@H]12 | 118% (inactive) |
| COc1ccc2c3c([nH]c2c1)C(=O)c1nc(C)ccc1C3=O | 109% (inactive) |
| CCNc1nc(-c2ccc(Cl)c(OC)c2)c(-c2ccnc(NCCCNS(=O)(=O)c3ccc(Cl)cc3)n2)s1 | 43.7% (inactive) |
| COCCNC(=O)c1ccc(-c2nc3ccc4[nH]ncc4c3c3c2CCCC3)cc1 | 38.9% (inactive) |
| O=C(O)[C@@H]1c2ccccc2-c2ccccc2[C@H]1C(=O)O | 105% (inactive) |
| COc1cc(-c2nc(SCC(C)C)nc(Nc3cccc4ccccc34)c2C#N)cc(OC)c1OC | 128% (inactive) |
| CCOC(=O)CSc1ncnc2c1c(-c1ccccc1)c(-c1ccccc1)n2-c1ccc(C)cc1 | 78.5% (inactive) |
| CCn1cc(C(=O)N/N=C/c2cccs2)c(=O)c2cc(F)c(N3CCNC(C)C3)c(F)c21 (stereo not given) | 83.9% (inactive) |
| CCCCNC(=O)Oc1ccc(/C(=C(/CC)Cc2ccccc2)c2ccc(OCCN3CCCCCC3)cc2)cc1 | 92.4% (inactive) |
| CCOP(=O)(OCC)c1nc(-c2ccccc2)oc1NCc1cccnc1 | 101% (inactive) |
| COc1cc(-c2csc(NC(=O)c3cc(-n4cnc(C)c4)cc(C(F)(F)F)c3)n2)cc(OC)c1OC | 85.6% (inactive) |
| COc1ccc(-c2nc3c(c(-c4ccccc4)nn3-c3ccccc3)c(-c3ccc(N4CCOCC4)cc3)c2C#N)cc1 | 110% (inactive) |
| O=C1/C(=C/c2ccc(F)cc2)COc2ccc(O)c(O)c21 | 17.8% (inactive) |
| O=C1/C(=C/c2ccc(-c3ccc(Br)cc3)o2)SC(=S)N1CCc1ccc(O)cc1 | 87% (inactive) |
| CCOc1nc(-c2ccccc2)cc2c(O)c(C(=O)NN)[nH]c(=O)c12 | 120% (inactive) |
| N#CC1=C(c2ccc(Cl)cc2)Nc2c(c(-c3ccc(Cl)cc3)nn2-c2ccccc2)C12C(=O)Nc1ccc(Cl)cc12 (stereo not given) | 44.9% (inactive) |
| CCn1c(=S)[nH]c2c(=O)n(C)c(=O)n(C)c21 | 108% (inactive) |
| C/C(=N/O)c1ccc(F)cc1 | 92.8% (inactive) |
| CCOC(=O)c1c2c(n3ccc(C)cc13)C(=O)c1ccccc1C2=O | 103% (inactive) |
